Data on 7 compounds can be found in PubChem BioAssay (Tox21).

A short description of test [1]: qHTS assay to identify small molecule agonists of the hypoxia (HIF-1) signaling pathway - cell viability counter screen (AID 1224844; calls by dose curve; also: nearly all actives have a fitted effect of over 50% in size; also: potency is read from the fitted curve at half-maximal effect). The method in brief:
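HRE-bla ME-180; 0.5% dFBS; cpd 17 h, 37C, 5% CO2; CellTiter-Glo lum., 30 min RT, post-FRET read, same wells.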

Test [2] can be described thus: qHTS assay to identify small molecule agonists of H2AX (AID 1224845; active = well fitted activation curve with a large enough effect in the signal ratio in the repeat runs, not every such curve was filed as active; the % refers to the signal ratio; also: potency is read from the fitted curve at half-maximal effect). The gist of the method:
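Wild-type CHO-K1 cells plated overnight, then exposed 3 hr at 37C to compounds at 15 concentrations (0.76% DMSO). Lysed, then HTRF anti-pH2AX(S139)-cryptate/anti-H2AX-d2 detection after 24 hr at room temperature; emissions 665 and 620 nm.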

Test [3] in a line: qHTS assay to identify small molecule agonists of the hypoxia (HIF-1) signaling pathway (AID 1224846; active = well fitted activation curve with a large enough effect in the signal ratio in the repeat runs, not every such curve was filed as active; the % refers to the signal ratio). The gist of the method:
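Reporter induction in HRE-bla ME-180 cells is taken as agonism: cells sit 5 hrs after plating, receive compounds or DMSO only, incubate 17 hrs at 37C under 5% CO2, and are loaded with CCF4-AM for beta-lactamase FRET measurement.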

Test [4] can be described thus: qHTS assay to identify small molecule agonists of H2AX - cell viability counter screen (AID 1224847; calls by dose curve; also: top concentration of the series differs between compounds; nearly all actives have a fitted effect of over 30% in size). The method in brief:
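After overnight plating of 1000 CHO-K1 cells per well, a 15-concentration compound series was applied for 3 hr at 37C. Luminescence from CellTiter-Glo, read following 30 min at room temperature, reflected cell viability.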

A short description of test [5]: qHTS assay to identify small molecule antagonists of the estrogen related receptor (ERR) signaling pathway from Tox21 library (AID 1224848). Also: nearly all actives have a fitted effect of over 50% in size. Also: potency is read from the fitted curve at half-maximal effect. The method in brief:
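First, 2,000 ERR cells per well were plated and held 6 h at 37 C/5% CO2. Next, compounds in DMSO were pinned in and left 18 h at 37 C. Finally, ONE-Glo was added and luminescence read after 30 min at room temperature.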

Test [6] can be described thus: qHTS assay to identify small molecule agonists of the estrogen related receptor (ERR) signaling pathway from Tox21 library (AID 1224849; calls by dose curve; also: nearly all actives have a fitted effect of over 15% in size). The following applies: ERR reporter cell line, ONE-Glo luciferase, 18 h. The method in brief: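 Tox21 compounds tested for ERR agonism in an NTP reporter cell line: 18 h treatment at 37 C, then ONE-Glo luminescence.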
The nature of test [7]: qHTS RealTime-Glo MT Cell Viability Assay in HepG2 cells - 24 hour (AID 1224867). Also: nearly all actives have a fitted effect of over 50% in size. The method in brief:
(§1)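 Viability was tracked continuously by NanoLuc luminescence from prosubstrate reduced by living HepG2 cells, at successive time points over 40 h of compound exposure. Cells with reagent were preincubated 5 h at 37 °C before compound addition.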

The nature of test [8]: qHTS RealTime-Glo MT Cell Viability Assay in HEK293 cells - 32 hour (AID 1224868). Also: nearly all actives have a fitted effect of over 50% in size. Also: potency is read from the fitted curve at half-maximal effect. The method in brief: (§2)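 Viability tracked continuously by luminescence as live cells reduce a prosubstrate for NanoLuc; HEK293 cells preincubated 5 h, compound-treated at 37 C, and read at 0, 8, 16, 24, 32 and 40 h.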
Test [9] can be described thus: A CellTox Green Cytotoxicity Assay to monitor cytotoxicity in HEK293 cells - 0 hour (AID 1224869). Also: nearly all actives have a fitted effect of over 50% in size. The gist of the method:
(§3)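 Tox21 screen in HEK293: membrane-impermeant cyanine dye fluoresces on binding dead-cell DNA; compound pinned 5 h post-seeding, plates held at 37 C, signal read repeatedly through 40 h.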

Test [10] is described as follows: qHTS RealTime-Glo MT Cell Viability Assay in HepG2 cells - 40 hour (AID 1224870). Also: nearly all actives have a fitted effect of over 50% in size. The method in brief:
(§4)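 HepG2 cells mixed with RealTime-Glo MT reagents (NanoLuc plus cell-permeant prosubstrate) were seeded at 600 cells/well, incubated 5 h at 37 C/5% CO2, then pinned with compounds in DMSO; nonlytic luminescence tracked viability during 40 h treatment.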

Test [11] can be described thus: qHTS RealTime-Glo MT Cell Viability Assay in HEK293 cells - 16 hour (AID 1224872). The method in brief:
as §2

Test [12] is described as follows: qHTS RealTime-Glo MT Cell Viability Assay in HepG2 cells - 8 hour (AID 1224873). Also: nearly all actives have a fitted effect of over 55% in size. The method in brief:
as §4

Test [13] can be described thus: A CellTox Green Cytotoxicity Assay to monitor cytotoxicity in HEK293 cells - 24 hour (AID 1224875). Also: nearly all actives have a fitted effect of over 45% in size. The method in brief: as §3
A short description of test [14]: A CellTox Green Cytotoxicity Assay to monitor cytotoxicity in HepG2 cells - 16 hour (AID 1224876). Also: nearly all actives have a fitted effect of over 45% in size. The gist of the method: (§5)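 Measurements at 0, 8, 16, 24, 32 and 40 h of treatment captured CellTox Green fluorescence in HepG2 cells that had been co-plated with reagent and preincubated 5 h at 37 C/5% CO2.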
Test [15] is described as follows: qHTS RealTime-Glo MT Cell Viability Assay in HepG2 cells - 32 hour (AID 1224877). Also: nearly all actives have a fitted effect of over 55% in size. The method in brief: as §1
Test [16] in a line: A CellTox Green Cytotoxicity Assay to monitor cytotoxicity in HepG2 cells - 24 hour (AID 1224878). Also: nearly all actives have a fitted effect of over 45% in size. The gist of the method: as §5
A short description of test [17]: A CellTox Green Cytotoxicity Assay to monitor cytotoxicity in HepG2 cells - 40 hour (AID 1224879). Also: nearly all actives have a fitted effect of over 40% in size. The gist of the method:
as §5

Test [18] in a line: qHTS RealTime-Glo MT Cell Viability Assay in HEK293 cells - 0 hour (AID 1224880). Also: top concentration of the series differs between compounds; nearly all actives have a fitted effect of over 45% in size. The gist of the method: (§6)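 HEK293 + NanoLuc + prosubstrate, 600 cells/well; 5 h, 37 C/5% CO2; compound 23 nL in DMSO by pintool; 37 C; luminescence read at 0, 8, 16, 24, 32 and 40 h time points.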
Test [19] in a line: A CellTox Green Cytotoxicity Assay to monitor cytotoxicity in HEK293 cells - 40 hour (AID 1224871). Also: nearly all actives have a fitted effect of over 45% in size. The method in brief: as §3
A short description of test [20]: qHTS RealTime-Glo MT Cell Viability Assay in HEK293 cells - 40 hour (AID 1224874). Also: nearly all actives have a fitted effect of over 50% in size. Also: potency is read from the fitted curve at half-maximal effect. As to conditions: RealTime-Glo luminescence; max response: stronger effect = lower value. The method in brief:
as §6

SMILES strings stand for the structures. “And” between values parts separate entries of the source, which are not always exact repeats. Identical values can stand only once. Records with an inconclusive call do not appear. A structure can be active in one record and inactive in another. The source made the active and inactive calls. Unless noted, calls follow the shape of the dose curve; as a rule, active = well fitted curve in the direction sought with a large enough effect in the repeat runs; inconclusive = weak or mixed curves; inactive = no such curve, though single readings can be large; an effect the other way counts as inactive or inconclusive.
% is scaled to controls: 0 for no effect and ±100 for the full control effect.

For the compound `COC1=CC(=O)O[C@@H](/C=C/c2ccc3c(c2)OCO3)C1`, the Potency result in test [1], in test [2], in [4], in test [7], in test [8] and in test [9] was “inactive” throughout. For the same compound, the Potency entry in test [10], in [11], in test [12], in test [13], in test [14] and in test [15] was “inactive” throughout. The Potency entry in test [16] and in [17] was “inactive” each time. Besides, the call in [3] and in [18] was inactive. In test [5], the Potency is 20.8 µM (active). Besides, the activity change, positive = activation in [6] (at 92.4 µM (top of the series)) was -47.8% (inactive).
On to `OCCCl`, for which the Potency entry in test [1], in [2], in test [4], in [7], in test [8] and in [9] was “inactive” each time. Also, the Potency entry in [10], in test [19], in test [11], in test [12], in [13] and in test [14] was “inactive” throughout. Further, the Potency result in test [15], in test [16] and in test [17] was “inactive” each time. Further, the compound was classed as inactive in test [3] and in [18]. In test [20], the max response was 0.0487% (inactive).
`OC[P+](CO)(CO)CO`: the Potency in test [1] was 44.2 µM (active) and inactive. In addition, the Potency result in test [2], in [4], in [7], in test [8], in test [9] and in test [10] was “inactive” each time. In addition, the Potency result in test [19], in test [11], in test [12], in test [13], in [14] and in [15] was “inactive” each time. Besides, in test [16], the Potency result was “inactive”. Besides, the result in test [3] and in [18] was inactive. Besides, the max response in test [20] was 5.15% (inactive) and -10.7% (inactive).
On to `Cc1nc2ccccc2c(=O)n1-c1ccccc1Cl`, for which the Potency result in test [1], in test [4], in test [9], in test [10], in test [19] and in test [13] was “inactive” each time. For the same compound, the Potency result in test [14], in test [15], in [16] and in test [17] was “inactive” each time. Moreover, the Potency in test [2] was 27.8 µM (active); in [8], 21.4 µM (active); in test [20] it was 21.4 µM (active). Besides, the call in [3] and in test [18] was inactive. Also, the activity change, positive = activation in test [6] (at 92.4 µM (top of the series)) was -29.9% (inactive).
On to `NC(=O)CF`, for which the Potency result in test [1], in test [2], in test [4], in [7], in [8] and in test [9] was “inactive” each time. Further, the Potency entry in [10], in [19], in [11], in test [12], in test [14] and in test [15] was “inactive” throughout. Also, the Potency entry in test [16] and in test [17] was “inactive” in each case. For the same compound, the call in [3] and in [18] was inactive. In test [20], the max response is -4.69% (inactive).
For `C=CCOC(=O)C(C)(C)OC(=O)c1cc(-n2c(=O)cc(C(F)(F)F)n(C)c2=O)ccc1Cl`, the Potency result in test [1], in [2], in test [4], in test [7], in test [10] and in [19] was “inactive” throughout. In addition, the Potency entry in test [12], in test [13], in [14], in test [15], in [16] and in [17] was “inactive” in each case. For the same compound, the compound was classed as inactive in test [3]. Moreover, the Potency was 26.8 µM (active) in test [5] and 21.5 µM (active) in [20]. In [6] (at 92.4 µM (top of the series)), the activity change, positive = activation is -42.4% (inactive).
Turning to `CC(C)(C)NCC(O)c1cc(Cl)c(N)c(C(F)(F)F)c1` (stereo unspecified), the Potency result in test [1], in test [2], in test [4], in test [5], in test [7] and in test [8] was “inactive” in each case. The Potency result in test [9], in test [10], in [19], in [11], in test [12] and in test [14] was “inactive” throughout. Moreover, the Potency entry in test [15], in test [16] and in test [17] was “inactive” each time. For the same compound, the compound was called inactive in test [3] and in test [18]. The activity change, positive = activation in test [6] (at 42.5 µM (top of the series)) was -0.267% (inactive). For the same compound, the max response in test [20] was 3.67% (inactive).
